Measurements: PubChem BioAssay (NCI)
The panel holds about 83,000 compounds, 20% with a hit somewhere; the sample as a whole holds those more often.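 Each cell line was grown in a 96-well plate and treated with one concentration of compound for 48 hours. Values below 10 were considered active.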 Unmarked numbers belong to inactive results. Calls of active or inactive are those of the source.

Each compound was assayed on MALME-3M melanoma (assay: NCI-60 one-dose screen, 48 h (100 = growth as untreated, 0 = no growth, -100 = all killed)). Conditions: 10 µM unless noted.

`O=c1ccc2nc(C(F)(F)F)nn(-c3ccccc3)c-2c1` was tested, and the growth was -41.7% (active).
For `CCCCCCCCn1ccc2cc(NC(=O)Cn3cc(CN4CCN(CC)CC4)nn3)ccc21`, the growth was -11.1% (active).
`O=C(N/N=C/c1ccc([N+](=O)[O-])cc1)c1ccc2nc(-c3ccc(Cl)cc3)[nH]c2c1` was tested, and the growth was 7.79% (active).
For `N#Cc1c(N2CCOCC2)nc(=S)[nH]c1-c1ccccc1`, the growth was -3.74% (active).
`O=C1NC(=C(Cl)Cl)/C(=N/S(=O)(=O)N2CCCCC2)N1` was tested, and the growth was -73.6% (active).

Compared with `O=P(O)(O)OCC1OC(n2cnc3c(NCc4ccccc4)ncnc32)C(O)C1O` (stereo not given), `Cc1nc2sc(C(=O)Nc3cccc(Cl)c3)c(N)c2cc1C(O)c1ccccc1` (stereo not given) is lower in growth: 80.9% for the first, 49.7% for the second.

Compared with `Cc1cc2nc(-c3c(-c4ccc(F)cc4)nc4sccn34)[nH]c2cc1C`, `O=C1Nc2ccc(F)cc2/C1=N/c1nnc(Sc2ccccc2)s1` is higher in growth: 106% for the first, 110% for the second.

Compared with `CCOC(=O)N1CCN(S(=O)(=O)c2oc(-c3ccc(Cl)cc3)nc2C#N)CC1`, `CC(C)CSc1oc(-c2ccccc2)nc1S(=O)(=O)c1ccccc1` is higher in growth: 79.8% for the first, 95.6% for the second.

Compared with `CC12CCC(/C(=C/NNc3ccc([N+](=O)[O-])cc3[N+](=O)[O-])C1=O)C2(C)C` (stereo not given), `COc1cccc(Nc2ccnc3[nH]c4ccc([N+](=O)[O-])cc4c23)c1` is lower in growth: 128% for the first, 53% for the second.

Going from `COc1ccc(/C(C)=C(\c2ccc(OCCN3CCCCCC3)cc2)c2ccc(OC(=O)c3ccccc3)cc2)cc1` to `COc1ccc(/C=C/C(=O)c2ccc(NC(=O)CSc3nnc(-c4cc(-c5ccccc5)nc5ccccc45)n3-c3ccccc3)cc2)cc1`, the growth rises from 22.7% to 98%.

Compared with `COc1cc(/C=C\c2cc(/C=C\c3ccc(O)c(OC)c3)n(C(=O)CNc3ccc(Cl)cc3)n2)ccc1O`, `COc1cc(C2=NN(C(C)=O)C(c3ccc(N(C)C)cc3)C2)cc(OC)c1OC` (stereo not given) is higher in growth: 34.2% for the first, 87.3% for the second.

First: CN(C)c1ccc(-c2cc(-c3ccc(Nc4nc(Nc5ccc(Cl)cc5)nc(Nc5ccc(Cl)cc5)n4)cc3)nc(N)c2C#N)cc1
Second: COc1ccc(C2=Nc3c(N)ncnc3NC(c3cccc(Nc4ccnc5cc(C(F)(F)F)ccc45)c3)C2)cc1 (stereo not given)
The growth of the first is higher: 81.8% for the first, 72.3% for the second.

First: Nc1ccc([N+](=O)[O-])cc1N=C/C=C/c1ccccc1
Second: O=C(/C=C/C12c3ccccc3C(c3ccccc31)C1C(=O)NC(=O)C12)c1ccccn1 (stereo not given)
The growth of the first is higher: 138% for the first, 19.1% for the second.

Going from `COc1cc2c(cc1O)[C@@]1(C)[C@H](c3ccccc3Br)OC(=O)N1CC2` to `COc1ccc2[nH]cc(-c3nc(-c4cn(C)c5ccncc45)cs3)c2c1`, the growth rises from 83.1% to 86.9%.

Compared with `CC1(C)CC[C@]2(C(=O)O)CC[C@]3(C)C(=CC[C@@H]4[C@@]5(C)C[C@@H](Cc6cn([C@@H]7O[C@H](CO)[C@@H](O)[C@H](O)[C@H]7O)nn6)[C@H](O)C(C)(C)[C@@H]5CC[C@]43C)[C@@H]2C1`, `O=C(/C=C/c1ccc(Br)cc1)c1ccc(-n2cc(CN3CCN(c4cc5c(cc4F)c(=O)c(C(=O)O)cn5C4CC4)CC3)nn2)cc1` is lower in growth: 112% for the first, 102% for the second.

First: N#Cc1c(NC(=O)c2cccs2)[n+]([O-])c2ccc(Cl)cc2[n+]1[O-]
Second: CC(C)c1ccc(C(=O)Nc2sc3cc(O)ccc3c2C#N)cc1
The growth of the first is higher: 92% for the first, 39.2% for the second.

Going from `CCN1C(=O)N(CC)C2C1NN=C1SCC(=O)N12` (stereo not given) to `CS(=O)(=O)Cc1cnc(C2OCCO2)s1`, the growth rises from 77% to 92.7%.

Compared with `CC(=O)N/C(=C1/OC(C(O)C(O)C(O)CO)CN1C)[P+](c1ccccc1)(c1ccccc1)c1ccccc1` (stereo not given), `Cc1cc(N2CCCCC2)nc(N2CCN(CC(=O)Nc3ccc4c(ccn4Cc4ccccc4)c3)CC2)n1` is lower in growth: 90.5% for the first, 70.4% for the second.

First: CCOC(=O)Nc1nc2ccc(SCC(C)C)cc2s1
Second: Cc1[nH]c(/C=C/C(=O)c2ccc(C(F)(F)F)c(F)c2)c(C)c1C(=O)NCC(C)C
The growth of the first is lower: 32.4% for the first, 96.6% for the second.

Compared with `NNC(=S)N/N=C/c1ccccn1`, `O=C(/C=C\c1ccco1)/C=C/c1ccco1` is higher in growth: 54.3% for the first, 112% for the second.

First: Nc1c(C(=O)Nc2ccncc2)sc2nc3c(cc12)CCCCC3
Second: O=C(CCCCCCN1CC(=O)N2[C@@H](C3CCCCC3)c3[nH]c4ccccc4c3C[C@H]2C1=O)NO
The growth of the first is higher: 90.6% for the first, 37.5% for the second.

Going from `CC(C)(CO)N(CCO)CCO` to `Clc1ccc(-c2cn3ccsc3n2)c(Cl)c1Cl`, the growth rises from 105% to 117%.

Compound `CCOC(=O)c1c(C)c2c(n1C)CSc1cc(S(=O)(=O)c3ccccc3)c(=O)[nH]c1-2` has a growth of 73.2% [100 µM].

What follows are compounds tested on MDA-MB-231 breast in the same assay as above. Conditions: 10 µM unless noted.

Going from `O=c1ccc2nc(C(F)(F)F)nn(-c3ccccc3)c-2c1` to `O=C1Nc2ccc(F)cc2/C1=N/c1nnc(Sc2ccccc2)s1`, the growth rises from 61% to 87.1%.

Going from `O=P(O)(O)OCC1OC(n2cnc3c(NCc4ccccc4)ncnc32)C(O)C1O` (stereo not given) to `Cc1nc2sc(C(=O)Nc3cccc(Cl)c3)c(N)c2cc1C(O)c1ccccc1` (stereo not given), the growth rises from 10.6% to 22.3%.

Compared with `Cc1cc2nc(-c3c(-c4ccc(F)cc4)nc4sccn34)[nH]c2cc1C`, `O=C(N/N=C/c1ccc([N+](=O)[O-])cc1)c1ccc2nc(-c3ccc(Cl)cc3)[nH]c2c1` is lower in growth: 102% for the first, 76.9% for the second.

First: CCOC(=O)N1CCN(S(=O)(=O)c2oc(-c3ccc(Cl)cc3)nc2C#N)CC1
Second: N#Cc1c(N2CCOCC2)nc(=S)[nH]c1-c1ccccc1
The growth of the first is higher: 93.4% for the first, 73.1% for the second.

First: CCCCCCCCn1ccc2cc(NC(=O)Cn3cc(CN4CCN(CC)CC4)nn3)ccc21
Second: Cc1cc(N2CCCCC2)nc(N2CCN(CC(=O)Nc3ccc4c(ccn4Cc4ccccc4)c3)CC2)n1
The growth of the first is lower: 45.8% for the first, 64.3% for the second.

Compared with `CC12CCC(/C(=C/NNc3ccc([N+](=O)[O-])cc3[N+](=O)[O-])C1=O)C2(C)C` (stereo not given), `COc1cccc(Nc2ccnc3[nH]c4ccc([N+](=O)[O-])cc4c23)c1` is lower in growth: 66.1% for the first, 60.1% for the second.

Going from `COc1ccc(/C(C)=C(\c2ccc(OCCN3CCCCCC3)cc2)c2ccc(OC(=O)c3ccccc3)cc2)cc1` to `COc1ccc(/C=C/C(=O)c2ccc(NC(=O)CSc3nnc(-c4cc(-c5ccccc5)nc5ccccc45)n3-c3ccccc3)cc2)cc1`, the growth rises from 52.6% to 87.3%.

First: COc1cc(/C=C\c2cc(/C=C\c3ccc(O)c(OC)c3)n(C(=O)CNc3ccc(Cl)cc3)n2)ccc1O
Second: COc1cc(C2=NN(C(C)=O)C(c3ccc(N(C)C)cc3)C2)cc(OC)c1OC (stereo not given)
The growth of the first is lower: 43% for the first, 74.1% for the second.

First: CN(C)c1ccc(-c2cc(-c3ccc(Nc4nc(Nc5ccc(Cl)cc5)nc(Nc5ccc(Cl)cc5)n4)cc3)nc(N)c2C#N)cc1
Second: COc1ccc(C2=Nc3c(N)ncnc3NC(c3cccc(Nc4ccnc5cc(C(F)(F)F)ccc45)c3)C2)cc1 (stereo not given)
The growth of the first is higher: 77.4% for the first, 46.3% for the second.

First: Nc1ccc([N+](=O)[O-])cc1N=C/C=C/c1ccccc1
Second: CC(C)CSc1oc(-c2ccccc2)nc1S(=O)(=O)c1ccccc1
The growth of the first is lower: 47.6% for the first, 89.4% for the second.

Going from `COc1cc2c(cc1O)[C@@]1(C)[C@H](c3ccccc3Br)OC(=O)N1CC2` to `O=C(/C=C/C12c3ccccc3C(c3ccccc31)C1C(=O)NC(=O)C12)c1ccccn1` (stereo not given), the growth falls from 95.6% to 16.4%.

Compared with `CC1(C)CC[C@]2(C(=O)O)CC[C@]3(C)C(=CC[C@@H]4[C@@]5(C)C[C@@H](Cc6cn([C@@H]7O[C@H](CO)[C@@H](O)[C@H](O)[C@H]7O)nn6)[C@H](O)C(C)(C)[C@@H]5CC[C@]43C)[C@@H]2C1`, `O=C(/C=C/c1ccc(Br)cc1)c1ccc(-n2cc(CN3CCN(c4cc5c(cc4F)c(=O)c(C(=O)O)cn5C4CC4)CC3)nn2)cc1` is lower in growth: 97.2% for the first, 80.1% for the second.

Going from `N#Cc1c(NC(=O)c2cccs2)[n+]([O-])c2ccc(Cl)cc2[n+]1[O-]` to `CC(C)c1ccc(C(=O)Nc2sc3cc(O)ccc3c2C#N)cc1`, the growth falls from 82.7% to 46.3%.

Compared with `CCN1C(=O)N(CC)C2C1NN=C1SCC(=O)N12` (stereo not given), `CS(=O)(=O)Cc1cnc(C2OCCO2)s1` is higher in growth: 59.4% for the first, 109% for the second.

First: CC(=O)N/C(=C1/OC(C(O)C(O)C(O)CO)CN1C)[P+](c1ccccc1)(c1ccccc1)c1ccccc1 (stereo not given)
Second: O=C(CCCCCCN1CC(=O)N2[C@@H](C3CCCCC3)c3[nH]c4ccccc4c3C[C@H]2C1=O)NO
The growth of the first is higher: 103% for the first, 82.9% for the second.

Compared with `CCOC(=O)Nc1nc2ccc(SCC(C)C)cc2s1`, `Cc1[nH]c(/C=C/C(=O)c2ccc(C(F)(F)F)c(F)c2)c(C)c1C(=O)NCC(C)C` is higher in growth: 40.6% for the first, 99.4% for the second.

First: NNC(=S)N/N=C/c1ccccn1
Second: O=C(/C=C\c1ccco1)/C=C/c1ccco1
The growth of the first is lower: 47.2% for the first, 93.4% for the second.

Going from `Nc1c(C(=O)Nc2ccncc2)sc2nc3c(cc12)CCCCC3` to `Clc1ccc(-c2cn3ccsc3n2)c(Cl)c1Cl`, the growth falls from 90.9% to 76.1%.

In the case of `CC(C)(CO)N(CCO)CCO`, the growth is reported as 104%.

In the case of `COc1ccc2[nH]cc(-c3nc(-c4cn(C)c5ccncc45)cs3)c2c1`, the growth is reported as -61.7% (active).
In the case of `O=C1NC(=C(Cl)Cl)/C(=N/S(=O)(=O)N2CCCCC2)N1`, the growth is reported as -6.69% (active).

Compound `CCOC(=O)c1c(C)c2c(n1C)CSc1cc(S(=O)(=O)c3ccccc3)c(=O)[nH]c1-2` has a growth of 31.1% [100 µM].
